Data from the supplement of paper PMC10849652.
Targets with a hit are over-represented here; the source holds about 7,900 in all. About 0.6% of all pairs of compound and target were hits. Unmarked numbers belong to inactive results.

What was measured:
Assay in all cases: log2 fold change, soluble protein after heating vs DMSO (PISA); higher = thermal stabilisation; K562 cells, 10 uM, 30 min; active = over 0.2 and 3.5 SD of the protein, either way, in both replicates (recomputed)
bafetinib = compound: Cc1ccc(NC(=O)c2ccc(CN3CC[C@H](N(C)C)C3)c(C(F)(F)F)c2)cc1Nc1nccc(-c2cncnc2)n1 [bafetinib]
In short: (§1)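 K562 cells at 2×10^6 cells/mL were treated for 30 min with 10 μM compound, and aliquots were heated for 3 min over 48°C-58°C before pooling. Extraction used PBS with 0.5% NP-40 at 4°C, and soluble protein was the supernatant after 21,000xg for 90 min, measured by TMTpro 16plex LC-MS/MS with channel sums equalised. Thermal stability values, relative to control samples and from duplicates, are log2 fold changes.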

[1] = compound: Cc1cccc(CC(=O)N2CCc3c2ccc(-c2cn(C)c4ncnc(N)c24)c3F)n1
In short: as §1

nilotinib = compound: Cc1cn(-c2cc(NC(=O)c3ccc(C)c(Nc4nccc(-c5cccnc5)n4)c3)cc(C(F)(F)F)c2)cn1 [nilotinib]
In short: as §1

[2] = compound: Cc1nc(Nc2n[nH]c3c2CN(C(=O)N[C@H](CN(C)C)c2ccccc2)C3(C)C)c2sccc2n1
In short: as §1

dasatinib = compound: Cc1nc(Nc2ncc(C(=O)Nc3c(C)cccc3Cl)s2)cc(N2CCN(CCO)CC2)n1 [dasatinib]
In short: as §1

[3] = compound: Cc1ncc(-c2ccnc(Nc3ccc(S(C)(=O)=O)cc3)n2)n1C(C)C
In short: as §1

[4] = compound: Cn1cc(-c2ccc3c(c2)CCN3C(=O)Cc2cccc(C(F)(F)F)c2)c2c(N)ncnc21
In short: as §1

[5] = compound: Cn1cc(-c2ccc3nnc(C(F)(F)c4ccc5ncccc5c4)n3n2)cn1
In short: as §1

tipifarnib = compound: Cn1cncc1[C@@](N)(c1ccc(Cl)cc1)c1ccc2c(c1)c(-c1cccc(Cl)c1)cc(=O)n2C [tipifarnib]
In short: as §1

mubritinib = compound: FC(F)(F)c1ccc(/C=C/c2nc(COc3ccc(CCCCn4ccnn4)cc3)co2)cc1 [mubritinib]
In short: as §1

[6] = compound: NC(=O)Nc1cc(-c2cccc(F)c2)sc1C(=O)N[C@H]1CCCNC1
In short: as §1

[7] = compound: NC(=O)c1cnc(N[C@@H]2CCCC[C@@H]2N)nc1Nc1cccc(-n2nccn2)c1
In short: as §1

[8] = compound: NC1(c2ccc(-c3nc4ccn5c(=O)[nH]nc5c4cc3-c3ccccc3)cc2)CCC1
In short: as §1

[9] = compound: NCC(=O)Nc1ccc(-n2nc(C(F)(F)F)cc2-c2ccc3c(ccc4ccccc43)c2)cc1
In short: as §1

entinostat = compound: Nc1ccccc1NC(=O)c1ccc(CNC(=O)OCc2cccnc2)cc1 [entinostat]
In short: as §1

vorinostat = compound: O=C(CCCCCCC(=O)Nc1ccccc1)NO [vorinostat]
In short: as §1

citarinostat = compound: O=C(CCCCCCNC(=O)c1cnc(N(c2ccccc2)c2ccccc2Cl)nc1)NO [citarinostat]
In short: as §1

silmitasertib = compound: O=C(O)c1ccc2c(c1)nc(Nc1cccc(Cl)c1)c1ccncc12 [silmitasertib]
In short: as §1

[10] = compound: O=C1NC(=O)C(c2cnc3ccccn23)=C1c1cn2c3c(cc(F)cc13)CN(C(=O)N1CCCCC1)CC2
In short: as §1

[11] = compound: c1cc(OCCN2CCCCC2)cc(-c2n[nH]c3ccc(-c4nnc[nH]4)cc23)c1
In short: as §1

UniProt Q8IX12, sequence (Q8IX12 whole entry, looked up): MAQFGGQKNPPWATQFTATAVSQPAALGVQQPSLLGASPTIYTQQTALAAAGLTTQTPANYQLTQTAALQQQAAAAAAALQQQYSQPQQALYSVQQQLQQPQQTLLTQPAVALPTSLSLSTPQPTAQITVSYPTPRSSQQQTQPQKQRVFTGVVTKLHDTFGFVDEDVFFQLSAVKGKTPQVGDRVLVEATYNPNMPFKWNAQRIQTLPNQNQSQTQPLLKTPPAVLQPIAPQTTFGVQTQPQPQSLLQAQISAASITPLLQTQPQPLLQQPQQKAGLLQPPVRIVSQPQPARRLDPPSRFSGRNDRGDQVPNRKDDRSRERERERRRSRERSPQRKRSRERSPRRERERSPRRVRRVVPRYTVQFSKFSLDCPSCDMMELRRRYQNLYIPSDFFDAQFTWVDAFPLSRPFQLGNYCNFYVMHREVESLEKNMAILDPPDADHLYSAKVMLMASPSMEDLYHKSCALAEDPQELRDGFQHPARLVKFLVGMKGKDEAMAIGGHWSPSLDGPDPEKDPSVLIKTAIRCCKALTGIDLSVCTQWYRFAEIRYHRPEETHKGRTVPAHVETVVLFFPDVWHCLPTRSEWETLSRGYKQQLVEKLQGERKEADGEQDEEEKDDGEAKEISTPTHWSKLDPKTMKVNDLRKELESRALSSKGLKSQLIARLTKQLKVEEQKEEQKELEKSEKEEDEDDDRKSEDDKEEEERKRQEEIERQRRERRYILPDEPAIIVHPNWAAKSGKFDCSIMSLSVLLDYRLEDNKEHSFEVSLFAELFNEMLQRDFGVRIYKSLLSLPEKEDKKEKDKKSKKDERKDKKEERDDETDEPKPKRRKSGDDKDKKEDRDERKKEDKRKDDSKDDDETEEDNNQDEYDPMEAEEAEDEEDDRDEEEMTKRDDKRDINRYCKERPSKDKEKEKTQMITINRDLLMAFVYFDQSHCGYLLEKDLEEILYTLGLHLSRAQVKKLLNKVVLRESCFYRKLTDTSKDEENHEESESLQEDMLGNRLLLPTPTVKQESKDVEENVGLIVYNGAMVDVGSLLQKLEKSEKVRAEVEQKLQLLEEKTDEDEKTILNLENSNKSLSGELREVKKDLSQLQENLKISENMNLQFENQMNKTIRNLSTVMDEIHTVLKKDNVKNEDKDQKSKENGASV
UniProt Q5RI15, sequence (Q5RI15 whole entry, looked up): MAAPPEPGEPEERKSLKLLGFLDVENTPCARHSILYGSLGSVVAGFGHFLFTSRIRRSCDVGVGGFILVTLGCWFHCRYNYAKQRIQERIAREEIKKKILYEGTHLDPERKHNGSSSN
UniProt Q9P031, sequence (Q9P031 whole entry, looked up): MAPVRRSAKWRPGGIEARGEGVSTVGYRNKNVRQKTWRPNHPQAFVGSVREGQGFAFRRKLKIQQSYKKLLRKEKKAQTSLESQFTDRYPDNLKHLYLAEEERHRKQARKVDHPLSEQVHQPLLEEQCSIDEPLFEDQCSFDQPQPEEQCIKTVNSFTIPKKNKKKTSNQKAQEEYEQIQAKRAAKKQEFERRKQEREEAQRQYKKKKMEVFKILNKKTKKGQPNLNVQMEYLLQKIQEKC
UniProt Q14839, sequence (Q14839 whole entry, looked up): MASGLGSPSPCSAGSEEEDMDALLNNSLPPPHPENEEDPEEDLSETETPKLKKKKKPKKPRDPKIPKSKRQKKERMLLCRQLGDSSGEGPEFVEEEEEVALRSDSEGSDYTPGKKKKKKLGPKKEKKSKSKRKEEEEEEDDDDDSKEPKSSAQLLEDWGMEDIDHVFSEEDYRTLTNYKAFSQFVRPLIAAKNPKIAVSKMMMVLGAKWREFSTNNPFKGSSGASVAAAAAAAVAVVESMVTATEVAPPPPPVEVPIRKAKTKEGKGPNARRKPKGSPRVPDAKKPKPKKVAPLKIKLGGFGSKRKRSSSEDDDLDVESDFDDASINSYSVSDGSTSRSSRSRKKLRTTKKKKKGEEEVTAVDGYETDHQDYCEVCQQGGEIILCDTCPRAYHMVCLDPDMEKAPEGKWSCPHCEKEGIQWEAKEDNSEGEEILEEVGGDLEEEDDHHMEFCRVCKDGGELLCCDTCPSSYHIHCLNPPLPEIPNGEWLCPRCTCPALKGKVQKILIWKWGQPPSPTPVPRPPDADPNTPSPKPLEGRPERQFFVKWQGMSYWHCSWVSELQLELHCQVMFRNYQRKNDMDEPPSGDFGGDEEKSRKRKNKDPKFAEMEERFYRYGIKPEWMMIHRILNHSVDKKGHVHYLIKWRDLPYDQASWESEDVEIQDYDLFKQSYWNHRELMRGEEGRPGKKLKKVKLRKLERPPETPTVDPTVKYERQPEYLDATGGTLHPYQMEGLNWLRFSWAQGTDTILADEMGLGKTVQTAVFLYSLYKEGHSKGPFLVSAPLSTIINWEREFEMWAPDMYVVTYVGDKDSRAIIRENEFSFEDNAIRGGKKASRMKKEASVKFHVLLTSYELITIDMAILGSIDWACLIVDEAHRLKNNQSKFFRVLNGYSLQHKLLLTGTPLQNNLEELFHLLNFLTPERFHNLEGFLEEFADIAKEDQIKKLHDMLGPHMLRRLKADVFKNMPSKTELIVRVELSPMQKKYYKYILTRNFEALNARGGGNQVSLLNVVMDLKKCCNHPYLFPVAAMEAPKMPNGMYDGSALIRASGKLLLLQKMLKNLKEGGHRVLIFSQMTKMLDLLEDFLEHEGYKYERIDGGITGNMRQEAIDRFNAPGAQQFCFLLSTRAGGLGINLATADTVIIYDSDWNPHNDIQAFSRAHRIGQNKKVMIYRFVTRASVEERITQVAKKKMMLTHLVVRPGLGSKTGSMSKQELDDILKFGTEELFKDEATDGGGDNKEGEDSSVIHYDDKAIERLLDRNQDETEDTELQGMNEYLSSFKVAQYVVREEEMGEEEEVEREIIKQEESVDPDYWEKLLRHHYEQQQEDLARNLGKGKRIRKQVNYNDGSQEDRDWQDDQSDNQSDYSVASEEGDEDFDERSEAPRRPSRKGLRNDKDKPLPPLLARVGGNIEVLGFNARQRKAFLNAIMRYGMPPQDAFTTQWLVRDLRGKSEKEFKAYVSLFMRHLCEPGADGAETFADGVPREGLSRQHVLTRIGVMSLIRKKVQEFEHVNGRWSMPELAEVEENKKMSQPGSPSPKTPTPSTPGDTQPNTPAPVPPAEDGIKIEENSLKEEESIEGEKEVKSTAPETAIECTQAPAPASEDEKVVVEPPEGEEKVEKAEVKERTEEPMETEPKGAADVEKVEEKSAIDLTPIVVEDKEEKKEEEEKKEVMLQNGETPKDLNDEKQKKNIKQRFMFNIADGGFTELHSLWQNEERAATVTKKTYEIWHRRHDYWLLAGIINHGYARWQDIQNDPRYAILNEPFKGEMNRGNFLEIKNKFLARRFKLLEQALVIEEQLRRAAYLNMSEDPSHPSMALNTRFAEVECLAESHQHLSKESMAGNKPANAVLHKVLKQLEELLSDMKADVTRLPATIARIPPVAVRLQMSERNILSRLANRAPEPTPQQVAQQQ
UniProt Q10570, sequence (Q10570 whole entry, looked up): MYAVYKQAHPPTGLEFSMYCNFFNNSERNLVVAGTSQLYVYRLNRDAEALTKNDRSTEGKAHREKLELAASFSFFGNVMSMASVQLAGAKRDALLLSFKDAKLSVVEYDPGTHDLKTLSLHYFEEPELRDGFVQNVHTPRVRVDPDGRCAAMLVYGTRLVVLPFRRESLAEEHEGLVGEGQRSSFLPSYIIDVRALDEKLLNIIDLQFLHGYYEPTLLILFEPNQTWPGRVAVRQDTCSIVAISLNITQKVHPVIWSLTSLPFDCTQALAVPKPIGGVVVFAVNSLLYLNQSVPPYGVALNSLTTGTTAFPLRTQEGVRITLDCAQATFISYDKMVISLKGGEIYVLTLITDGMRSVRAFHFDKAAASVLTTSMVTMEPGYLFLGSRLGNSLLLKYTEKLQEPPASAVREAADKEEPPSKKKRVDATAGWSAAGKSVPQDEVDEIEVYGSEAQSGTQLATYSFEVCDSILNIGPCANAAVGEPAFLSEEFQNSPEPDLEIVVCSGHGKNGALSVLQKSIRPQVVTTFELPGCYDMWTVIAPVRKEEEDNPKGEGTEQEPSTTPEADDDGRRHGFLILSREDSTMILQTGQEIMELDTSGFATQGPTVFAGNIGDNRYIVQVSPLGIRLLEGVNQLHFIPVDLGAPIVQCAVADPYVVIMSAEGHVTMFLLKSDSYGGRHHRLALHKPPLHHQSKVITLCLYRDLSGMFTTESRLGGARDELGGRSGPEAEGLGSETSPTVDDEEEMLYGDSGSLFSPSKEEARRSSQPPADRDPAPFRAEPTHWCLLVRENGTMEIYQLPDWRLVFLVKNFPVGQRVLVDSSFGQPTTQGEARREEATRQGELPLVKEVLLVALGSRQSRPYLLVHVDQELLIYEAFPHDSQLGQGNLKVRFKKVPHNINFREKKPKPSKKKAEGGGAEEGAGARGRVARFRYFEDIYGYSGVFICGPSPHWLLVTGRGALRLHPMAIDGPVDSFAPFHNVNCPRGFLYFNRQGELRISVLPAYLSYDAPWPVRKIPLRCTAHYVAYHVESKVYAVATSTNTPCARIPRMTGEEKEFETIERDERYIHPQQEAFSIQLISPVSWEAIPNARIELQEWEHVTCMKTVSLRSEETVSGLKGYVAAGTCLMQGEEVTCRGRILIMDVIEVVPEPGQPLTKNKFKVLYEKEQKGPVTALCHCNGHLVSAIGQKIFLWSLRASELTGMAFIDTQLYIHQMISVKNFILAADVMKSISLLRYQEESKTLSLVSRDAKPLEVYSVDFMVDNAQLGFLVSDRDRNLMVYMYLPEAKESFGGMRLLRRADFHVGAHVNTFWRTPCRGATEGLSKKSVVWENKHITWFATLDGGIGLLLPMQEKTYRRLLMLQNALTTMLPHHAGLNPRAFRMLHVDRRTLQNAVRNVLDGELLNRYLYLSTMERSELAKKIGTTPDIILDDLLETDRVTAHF
UniProt Q8WUX2, sequence (Q8WUX2 whole entry, looked up): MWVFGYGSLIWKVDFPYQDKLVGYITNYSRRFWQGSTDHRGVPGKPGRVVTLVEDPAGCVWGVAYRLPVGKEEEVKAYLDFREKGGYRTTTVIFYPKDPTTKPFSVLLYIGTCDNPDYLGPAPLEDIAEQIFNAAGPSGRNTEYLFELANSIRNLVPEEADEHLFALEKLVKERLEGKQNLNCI

Row | Target | log2 fold change (bafetinib) | log2 fold change [1] | log2 fold change (nilotinib) | log2 fold change [2] | log2 fold change (dasatinib) | log2 fold change [3] | log2 fold change [4] | log2 fold change [5] | log2 fold change (tipifarnib) | log2 fold change (mubritinib) | log2 fold change [6] | log2 fold change [7] | log2 fold change [8] | log2 fold change [9] | log2 fold change (entinostat) | log2 fold change (vorinostat) | log2 fold change (citarinostat) | log2 fold change (silmitasertib) | log2 fold change [10] | log2 fold change [11]
1 | CPSF7 isoform 3 (UniProt Q8N684) | 0.07 | -0.107 | 0.028 | -0.552 (active) | 0.012 | 0.044 | 0.003 | -0.027 | -0.048 | -0.048 | -0.063 | 0.025 | 0.027 | 0.013 | -0.023 | 0.01 | 0.001 | -0.069 | 0.054 | -0.035
2 | CCDC59 (UniProt Q9P031) | 0.117 | -0.041 | 0.032 | 0.048 | 0.037 | 0.028 | -0.277 | -0.13 | 0.09 | -0.056 | -0.033 | 0.122 | 0.166 | 0.139 | -0.149 | -0.099 | -0.178 | 0.154 | 0.21 | 0.07
3 | CPSF1 (UniProt Q10570) | 0.026 | -0.007 | 0.065 | -0.002 | -0.037 | -0.014 | -0.077 | -0.14 | 0.026 | -0.007 | 0.024 | 0.069 | 0.059 | 0.006 | -0.023 | 0.012 | -0.025 | 0.052 | 0.099 | -0.139
4 | CHAC2 (UniProt Q8WUX2) | -0.052 | -0.003 | 0.078 | -0.153 | 0.012 | 0.012 | -0.004 | -0.006 | -0.037 | 0.045 | 0.022 | -0.019 | -0.008 | -0.028 | -0.017 | -0.016 | -0.232 | 0.022 | -0.03 | 0.419 (active)
5 | CHD4 isoform 2 (UniProt Q14839) | 0.068 | -0.018 | -0.143 | -0.267 | -0.059 | -0.137 | -0.063 | -0.002 | -0.083 | -0.06 | -0.043 | -0.07 | -0.122 | -0.039 | 0.022 | 0.049 | 0.063 | 0.099 | -0.023 | -0.069
6 | CPSF6 isoform 2 (UniProt Q16630) | 0.079 | -0.136 | 0.06 | -1.43 (active) | 0.009 | 0.014 | 0.039 | -0.008 | 0.031 | 0.006 | -0.027 | -0.037 | -0.01 | 0.029 | -0.008 | -0.007 | 0.004 | -0.225 (active) | -0.003 | -0.179
7 | CMTR1 (UniProt Q8N1G2) | -0.054 | 0 | -0.059 | -0.01 | -0.059 | 0.035 | -0.033 | 0.044 | -0.03 | 0.029 | -0.022 | -0.015 | -0.135 | -0.01 | -0.025 | 0.026 | 0.002 | 0.004 | -0.083 | -0.009
8 | CCAR1 (UniProt Q8IX12) | 0.036 | 0.036 | -0.055 | -0.033 | -0.112 | -0.095 | 0.079 | 0.019 | -0.091 | 0.122 | 0 | -0.068 | -0.198 | -0.035 | 0.021 | 0.067 | 0.018 | -0.049 | -0.043 | -0.016
9 | COA6 isoform 2 (UniProt Q5JTJ3) | -0.093 | 0.002 | -0.064 | 0.02 | -0.017 | 0.012 | -0.097 | 0.035 | -0.008 | 0.041 | 0.034 | 0.106 | -0.009 | -0.018 | -0.003 | -0.024 | 0.053 | 0.01 | 0.011 | -0.041
10 | COX20 isoform 2 (UniProt Q5RI15) | -0.072 | -0.241 | 0.017 | 0.012 | 0.049 | 0.009 | -0.044 | 0.023 | -0.069 | -0.092 | -0.02 | -0.016 | 0.363 (active) | -0.029 | -0.036 | -0.116 | 0.027 | -0.034 | -0.004 | 0.016
11 | C19orf53 (UniProt Q9UNZ5) | 0.271 | 0.034 | 0.029 | 0.139 | 0.222 | 0.023 | -0.207 | -0.083 | 0.165 | -0.13 | 0.136 | 0.061 | 0.279 | 0.177 | -0.026 | -0.051 | -0.105 | 0.123 | 0.214 | -0.155
12 | CCNH (UniProt P51946) | -0.064 | -0.01 | -0.008 | 0.113 | 0.023 | -0.056 | -0.005 | 0.005 | 0.051 | 0.08 | -0.043 | -0.009 | 0.024 | -0.02 | -0.006 | -0.028 | 0.015 | 0.02 | -0.083 | -0.027
13 | COQ9 (UniProt O75208) | -0.124 | 0.074 | -0.06 | -0.035 | -0.147 | 0.001 | 0.052 | 0.028 | -0.068 | -0.04 | 0.02 | -0.002 | -0.151 | -0.032 | 0.045 | 0.028 | -0.013 | 0.021 | -0.103 | 0.008
14 | CDK5 (UniProt Q00535) | -0.091 | 0.035 | -0.055 | -0.142 | -0.078 | -0.034 | -0.033 | -0.031 | -0.054 | -0.103 | -0.045 | -0.01 | -0.065 | -0.082 | 0.016 | 0.007 | 0.06 | 0.016 | -0.1 | -0.05
15 | COPS3 (UniProt Q9UNS2) | -0.05 | -0.027 | 0.006 | 0.004 | -0.02 | -0.012 | 0.014 | 0.04 | 0.004 | 0.023 | 0 | -0.034 | -0.002 | 0.011 | 0.002 | -0.003 | 0.014 | -0.02 | -0.021 | -0.019
